Results filed as inconclusive are left out. Calls of active or inactive are those of the source. Unless noted, calls follow the shape of the dose curve; as a rule, active = well fitted curve in the direction sought with a large enough effect in the repeat runs; inconclusive = weak or mixed curves; inactive = no such curve, though single readings can be large; an effect the other way counts as inactive or inconclusive.
Legend:
[1] = qHTS assay to identify small molecule agonists of the RXR signaling pathway - cell viability counter screen (AID 1159529);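 also: HEK 293T cells carrying an RXR-alpha UAS beta-lactamase reporter; series mostly up to about 77 µM; nearly all actives have a fitted effect of over 50% in size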
How it was run: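 Counter screen: CellTiter-Glo luminescence. Cells: RXR-alpha-UAS-bla HEK 293T. Medium: 2% charcoal-stripped FBS. Treatment: 16 h, 37 C. Reagent incubation: 30 min, RT.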

[2] = qHTS assay to identify small molecule antagonists of the retinoid acid receptor (RAR) signaling pathway - cell viability counter screen (AID 1159551); also: nearly all actives have a fitted effect of over 35% in size
How it was run: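 Following overnight attachment, C3RL4 reporter cells received DMSO-dissolved compounds and then retinol (1 uM final). Six hours later at 37 C, ATP content was measured by CellTiter-Glo luminescence.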

[3] = qHTS assay to identify small molecule antagonists of the estrogen related receptor (ERR) signaling pathway from Tox21 library - cell viability counter screen (AID 1224834); also: nearly all actives have a fitted effect of over 30% in size
How it was run: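 Viability readout (CellTiter-Fluor fluorescence, 30 min at 37 C) multiplexed with the ERR assay; cells treated 17.5 h at 37 C with compounds delivered in DMSO.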

[4] = molecular target: Luciferin 4-monooxygenase (Photinus pyralis) (UniProt P08659); assay: qHTS assay to identify small molecule inhibitors of firefly luciferase (AID 1224835); also: series mostly up to about 120 µM; nearly all actives have a fitted effect of over 25% in size
Sequence of Luciferin 4-monooxygenase (Photinus pyralis) (P08659 whole entry, looked up): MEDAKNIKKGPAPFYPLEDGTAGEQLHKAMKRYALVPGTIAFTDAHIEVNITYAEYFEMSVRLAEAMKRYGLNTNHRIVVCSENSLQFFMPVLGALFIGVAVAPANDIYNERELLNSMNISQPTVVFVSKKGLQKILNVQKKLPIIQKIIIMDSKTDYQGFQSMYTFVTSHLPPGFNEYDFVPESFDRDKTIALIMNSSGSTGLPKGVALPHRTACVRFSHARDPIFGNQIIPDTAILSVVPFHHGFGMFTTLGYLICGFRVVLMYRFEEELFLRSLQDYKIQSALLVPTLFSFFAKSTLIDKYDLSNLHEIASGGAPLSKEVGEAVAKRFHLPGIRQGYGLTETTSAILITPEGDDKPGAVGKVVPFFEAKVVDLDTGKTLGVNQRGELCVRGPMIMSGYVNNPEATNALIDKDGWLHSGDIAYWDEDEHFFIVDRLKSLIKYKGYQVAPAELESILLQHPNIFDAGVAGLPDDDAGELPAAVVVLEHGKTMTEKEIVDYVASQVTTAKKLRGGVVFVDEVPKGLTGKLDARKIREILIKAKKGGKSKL
How it was run: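 Quantitative HTS format; KM concentrations of both substrates. Purified P. pyralis FLuc activity quantified from luminescence images.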

[5] = qHTS assay to identify small molecule agonists of the constitutive androstane receptor (CAR) signaling pathway - cell viability counter screen (AID 1224836); also: series mostly up to about 92 µM; nearly all actives have a fitted effect of over 45% in size
How it was run: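 Double-stable HepG2 hepatoma cells (hCAR plus CYP2B6-2.2kb) are treated for 23 h at 37 C with test compounds in 15-point concentration series. PK11195 at 0.75 uM final is co-added. Cell viability is quantified by CellTiter-Fluor.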

[6] = qHTS assay to identify small molecule antagonists of the constitutive androstane receptor (CAR) signaling pathway - cell viability counter screen (AID 1224837); also: series mostly up to about 92 µM; nearly all actives have a fitted effect of over 45% in size
How it was run: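 Fluorescence from CellTiter-Fluor served as the viability signal. Human hepatoma HepG2 cells stably bearing hCAR and CYP2B6-2.2kb received compound plus CITCO (50 nM final) for 23 hr.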

[7] = qHTS assay to identify small molecule antagonists of the estrogen related receptor signaling pathway with the pleiotropic PPARgamma coactivator (PGC) from Tox21 10K library - cell viability counter screen (AID 1224840; active = well fitted cell-killing curve with a large enough effect in the repeat runs, not every such curve was filed as active; also: nearly all actives have a fitted effect of over 40% in size)
How it was run: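 Compounds in DMSO, alongside positive and negative controls, were pinned onto PGC/ERR cells (2,000 per well). Exposure lasted 17.5 hours at 37 C, followed by a 30-minute CellTiter-Fluor incubation and fluorescence reading.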

[8] = qHTS assay to identify small molecule antagonists of the estrogen related receptor signaling pathway with the pleiotropic PPARgamma coactivator (PGC) from Tox21 10K library (AID 1224841; call rule not given here; also: actives are mostly falling curves and most rising ones were filed inactive; nearly all actives have a fitted effect of over 50% in size; also: potency is read from the fitted curve at half-maximal effect)
How it was run: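 Compound exposure ran 18 hours at 37 C in PGC/ERR cells (2,000/well) that had first rested 6 hours in a 37 C/5% CO2 incubator. Luciferase activity was then detected with One-Glo after a 30-minute room-temperature step.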

[9] = qHTS assay to identify small molecule agonists of the estrogen related receptor signaling pathway with the pleiotropic PPARgamma coactivator (PGC) from Tox21 10K library (AID 1224842); also: nearly all actives have a fitted effect of over 15% in size
How it was run: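 PGC/ERR reporter cells (NTP line) were seeded 2,000 per well, rested 6 h at 37 C/5% CO2, then pin-dosed with compounds in DMSO for 18 h at 37 C; luciferase read by One-Glo luminescence after 30 min at room temperature.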

[10] = molecular target: Nuclear receptor subfamily 1 group I member 3 (Homo sapiens) (UniProt Q14994); assay: qHTS assay to identify small molecule antagonists of the constitutive androstane receptor (CAR) signaling pathway (AID 1224838);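 also: HepG2 cells stably expressing hCAR with CYP2B6 luciferase reporter stimulated by CITCO; nearly all actives have a fitted effect of over 40% in size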; also: potency is read from the fitted curve at half-maximal effect
Sequence of Nuclear receptor subfamily 1 group I member 3 (Homo sapiens) (Q14994 whole entry, looked up): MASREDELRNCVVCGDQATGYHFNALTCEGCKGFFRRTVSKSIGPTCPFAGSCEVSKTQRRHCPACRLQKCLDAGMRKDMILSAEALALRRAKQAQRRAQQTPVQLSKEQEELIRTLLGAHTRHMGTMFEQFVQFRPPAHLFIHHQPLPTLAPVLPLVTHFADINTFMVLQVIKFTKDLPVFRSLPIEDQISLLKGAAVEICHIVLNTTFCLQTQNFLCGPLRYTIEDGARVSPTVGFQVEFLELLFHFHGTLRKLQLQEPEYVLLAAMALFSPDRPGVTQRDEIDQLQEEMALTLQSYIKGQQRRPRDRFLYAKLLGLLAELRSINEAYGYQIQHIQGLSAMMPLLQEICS
How it was run: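 Quantitative HTS in double-stable HepG2-CYP2B6-hCAR cells. After 4 h plating, cells get compound (15 concentrations) and CITCO at 50 nM final, incubate 24 h at 37 C, then ONE-Glo luminescence is read.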

[11] = molecular target: Nuclear receptor subfamily 1 group I member 3 (Homo sapiens) (UniProt Q14994); assay: qHTS assay to identify small molecule agonists of the constitutive androstane receptor (CAR) signaling pathway (AID 1224839);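 also: HepG2 cells stably carrying human CAR and a CYP2B6 luciferase reporter; series mostly up to about 92 µM; nearly all actives have a fitted effect of over 15% in size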
How it was run: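 Readout: firefly luciferase luminescence via ONE-Glo. System: HepG2 double-stable for hCAR and CYP2B6-2.2kb. Conditions: 15-point compound titration, PK11195 at 0.75 uM final, 24 h incubation.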

[12] = qHTS assay to identify small molecule antagonists of the retinoic acid receptor (RAR) signaling pathway (AID 1159552; also: potency is read from the fitted curve at half-maximal effect; nearly all actives have a fitted effect of over 50% in size)
How it was run: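 Antagonism of retinol-induced RARE reporter activity was measured in C3RL4 cells. Exposure to compounds and 1 uM final retinol lasted 6 hr at 37 C, with luminescence as endpoint.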

[13] = qHTS assay to identify small molecule agonists of the retinoic acid receptor (RAR) signaling pathway (AID 1159553)
How it was run: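 Cell line C3RL4, RARE luciferase reporter. Treatment: compounds in DMSO, 6 hr, 37 C, 5% CO2, after overnight plating. Detection: luminescence, 30 min RT after reagent.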

Measured: Potency

NS(=O)(=O)c1cc(C2(O)NC(=O)c3ccccc32)ccc1Cl (configuration not stated)
inactive: [1] | [2] | [3] | [4] | [5] | [6] | [7]

CC1(C)SC(C)(C)SC(C)(C)S1
not listed: [10] | [11] | [12] | [13]
inactive: all other assays above

C=C[Si](OC)(OC)OC
not listed: [6] | [8] | [9] | [12] | [13]
inactive: all other assays above

O=c1[nH]c2ccccc2c(=O)n1CCCl
not listed: [1] | [12] | [13]
inactive: all other assays above

O=[N+]([O-])c1ccc(CCO)cc1
not listed: [6] | [8] | [9] | [12] | [13]
inactive: all other assays above

OC1OC[C@@H](O)[C@H](O)[C@H]1O (some centres not stated)
not listed: [8] | [9] | [12] | [13]
inactive: all other assays above

O=C(O)/C=C/c1ccc(/C=C/C(=O)O)cc1
not listed: [8] | [9] | [12] | [13]
inactive: all other assays above

O=S(=O)(c1cccc2cnccc12)N1CCCNCC1
active: [12] 29.8 µM | [10] 13.3 µM | [8] 23.7 µM
not listed: [1] | [5] | [6]
inactive: all other assays above

NS(=O)(=O)c1cc2c(cc1C(F)(F)F)NC(Cc1ccccc1)NS2(=O)=O (configuration not stated)
not listed: [8] | [9] | [12] | [13]
inactive: all other assays above

C=C(C)C(=O)NCCCN(C)C
inactive: [1] | [2] | [3] | [4] | [5] | [7]

CC(C)c1cccc(O)c1
not listed: [4] | [10] | [12] | [13]
inactive: all other assays above

N#CCN(CC#N)CCN(CC#N)CC#N
not listed: [8] | [9] | [12] | [13]
inactive: all other assays above

Nc1cc(N)cc(C(=O)O)c1
inactive: [1] | [2] | [3] | [4] | [5] | [6] | [7]

CCCCCCC(CCCCCCCCCCC(=O)OCC(COC(C)=O)OC(C)=O)OC(C)=O (configuration not stated)
inactive: [1] | [2] | [3] | [4] | [5] | [6] | [7]

CC(C)(O)C(=O)c1ccc(OCCO)cc1
inactive: [1] | [2] | [3] | [4] | [5] | [6] | [7]

N#CC1(O)CCCCC1
not listed: [3] | [12] | [13]
inactive: all other assays above

O=C1C(CCS(=O)c2ccccc2)C(=O)N(c2ccccc2)N1c1ccccc1 (configuration not stated)
not listed: [4] | [8] | [9] | [12] | [13]
inactive: all other assays above
